Laboratory results: the supplement of paper PMC10849652
About 8,800 targets were measured; listed, in parts, are those with a hit and a random draw of the rest. About 0.5% of all pairs of compound and target were hits. Values without a mark were called inactive.

Legend:
Assay in all cases: log2 fold change, soluble protein after heating vs DMSO (PISA); higher = thermal stabilisation; K562 lysate, 10 uM; active = over 0.2 and 3.5 SD of the protein, either way, in both replicates (recomputed)
ibrutinib = compound: C=CC(=O)N1CCC[C@@H](n2nc(-c3ccc(Oc4ccccc4)cc3)c3c(N)ncnc32)C1 [ibrutinib]
Outline: (§1)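 Values give the log-two fold change in thermal stability against solvent controls, from duplicates. Crude K562 extract at 1 mg/mL protein, made by dounce homogenisation in PBS pH 7.4 with 1 mM MgCl2, was treated with 10 μM compound for 30 min. After 3 min heating across 48°C-58°C, aliquots were pooled, adjusted to 0.5% NP-40 at 4°C and centrifuged at 21,000xg for 90 min. The supernatant was measured by TMTpro 16plex LC-MS/MS with channel sums equalised.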

[1] = compound: CC(=O)c1cnc2ccc(-c3cc(Cl)c(O)c(Cl)c3)nc2c1N[C@H]1CC[C@H](CN(C)C)CC1
Outline: as §1

ralimetinib = compound: CC(C)(C)Cn1c(N)nc2ccc(-c3[nH]c(C(C)(C)C)nc3-c3ccc(F)cc3)nc21 [ralimetinib]
Outline: as §1

[2] = compound: CC(C)(O)CC(=O)NCCn1ccc2ncnc(Nc3ccc(Oc4cccc(C(F)(F)F)c4)c(Cl)c3)c21
Outline: as §1

[3] = compound: CC(C)C1=C2N=C(C=C(N2N=C1)NCC3=CC=CC=C3)NCCCCCCN
Outline: as §1

[4] = compound: CC1=C(C(CC(=O)N1)C2=CC=C(C=C2)C(F)(F)F)C(=O)NC3=C(C=C4C(=C3)C=NN4)F
Outline: as §1

[5] = compound: CC1=C(C2=C(C=C1)C(=O)C3=CC=CC=C3N2CCCN)C
Outline: as §1

[6] = compound: CC1=C(C=C(C=C1)NC(=O)C2=CC(=CC=C2)C(C)(C)C#N)NC3=CC4=C(C=C3)N=CN(C4=O)C
Outline: as §1

[7] = compound: CC1=C(C=C(C=C1)NC(=O)C2=CC(=CC=C2)N(C)C)NC(=O)C3=CC=C(C=C3)O
Outline: as §1

[8] = compound: CC1=CC=C(C=C1)SC2=C3C=C(SC3=CN=C2)C(=O)N
Outline: as §1

vemurafenib = compound: CCCS(=O)(=O)Nc1ccc(F)c(C(=O)c2c[nH]c3ncc(-c4ccc(Cl)cc4)cc23)c1F [vemurafenib]
Outline: as §1

[9] = compound: CCCS(=O)(=O)Nc1ccc(F)c(C(=O)c2c[nH]c3ncc(Cl)cc23)c1F
Outline: as §1

barasertib = compound: CCN(CCCOc1ccc2c(Nc3cc(CC(=O)Nc4cccc(F)c4)[nH]n3)ncnc2c1)CCOP(=O)(O)O [barasertib]
Outline: as §1

[10] = compound: CC[C@@H]1C(=O)N(C)c2cnc(Nc3ccc(C(=O)NC4CCN(C)CC4)cc3OC)nc2N1C1CCCC1
Outline: as §1

volasertib = compound: CC[C@@H]1C(=O)N(C)c2cnc(Nc3ccc(C(=O)N[C@H]4CC[C@H](N5CCN(CC6CC6)CC5)CC4)cc3OC)nc2N1C(C)C [volasertib]
Outline: as §1

[11] = compound: CCn1c(C(=O)N(C2CC2)C2CC2)cc2c3c(ncn3C)c(Nc3cc(C)n(C)n3)nc21
Outline: as §1

[12] = compound: CCn1cc(-c2ccnc3[nH]c(-c4cccc(CN(C)C)c4)cc23)c(-c2ccc(NC(=O)N(C)C)cc2)n1
Outline: as §1

[13] = compound: CN1CCC(CNc2ccc3ncc(-c4cccc(OC(F)(F)F)c4)n3n2)CC1
Outline: as §1

saracatinib = compound: CN1CCN(CCOc2cc(OC3CCOCC3)c3c(Nc4c(Cl)ccc5c4OCO5)ncnc3c2)CC1 [saracatinib]
Outline: as §1

sotrastaurin = compound: CN1CCN(c2nc(C3=C(c4c[nH]c5ccccc45)C(=O)NC3=O)c3ccccc3n2)CC1 [sotrastaurin]
Outline: as §1

UniProt Q92889, sequence (Q92889 whole entry, looked up): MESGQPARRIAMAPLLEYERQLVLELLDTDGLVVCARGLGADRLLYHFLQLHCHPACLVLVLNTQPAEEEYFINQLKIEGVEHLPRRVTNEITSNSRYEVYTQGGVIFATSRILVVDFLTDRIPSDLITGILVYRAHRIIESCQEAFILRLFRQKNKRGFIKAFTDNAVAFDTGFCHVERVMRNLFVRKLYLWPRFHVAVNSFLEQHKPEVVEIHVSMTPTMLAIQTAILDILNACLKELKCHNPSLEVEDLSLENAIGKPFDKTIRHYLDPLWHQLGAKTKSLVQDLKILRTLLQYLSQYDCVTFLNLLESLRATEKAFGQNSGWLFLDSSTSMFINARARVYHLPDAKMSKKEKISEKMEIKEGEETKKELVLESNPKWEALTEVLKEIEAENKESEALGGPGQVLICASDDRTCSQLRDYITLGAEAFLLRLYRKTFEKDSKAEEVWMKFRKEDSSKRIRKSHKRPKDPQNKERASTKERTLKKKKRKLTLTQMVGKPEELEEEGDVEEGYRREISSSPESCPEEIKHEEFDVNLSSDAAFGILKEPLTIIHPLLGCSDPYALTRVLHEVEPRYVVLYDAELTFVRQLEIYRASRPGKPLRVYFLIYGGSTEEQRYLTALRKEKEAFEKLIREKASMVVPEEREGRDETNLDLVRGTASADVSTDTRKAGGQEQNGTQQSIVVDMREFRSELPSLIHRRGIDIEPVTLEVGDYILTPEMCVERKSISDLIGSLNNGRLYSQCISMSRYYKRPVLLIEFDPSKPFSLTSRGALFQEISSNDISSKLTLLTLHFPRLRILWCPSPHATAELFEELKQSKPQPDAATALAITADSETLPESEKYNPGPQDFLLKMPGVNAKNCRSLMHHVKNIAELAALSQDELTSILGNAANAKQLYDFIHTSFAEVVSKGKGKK
UniProt Q8NFI3, sequence (Q8NFI3 whole entry, looked up): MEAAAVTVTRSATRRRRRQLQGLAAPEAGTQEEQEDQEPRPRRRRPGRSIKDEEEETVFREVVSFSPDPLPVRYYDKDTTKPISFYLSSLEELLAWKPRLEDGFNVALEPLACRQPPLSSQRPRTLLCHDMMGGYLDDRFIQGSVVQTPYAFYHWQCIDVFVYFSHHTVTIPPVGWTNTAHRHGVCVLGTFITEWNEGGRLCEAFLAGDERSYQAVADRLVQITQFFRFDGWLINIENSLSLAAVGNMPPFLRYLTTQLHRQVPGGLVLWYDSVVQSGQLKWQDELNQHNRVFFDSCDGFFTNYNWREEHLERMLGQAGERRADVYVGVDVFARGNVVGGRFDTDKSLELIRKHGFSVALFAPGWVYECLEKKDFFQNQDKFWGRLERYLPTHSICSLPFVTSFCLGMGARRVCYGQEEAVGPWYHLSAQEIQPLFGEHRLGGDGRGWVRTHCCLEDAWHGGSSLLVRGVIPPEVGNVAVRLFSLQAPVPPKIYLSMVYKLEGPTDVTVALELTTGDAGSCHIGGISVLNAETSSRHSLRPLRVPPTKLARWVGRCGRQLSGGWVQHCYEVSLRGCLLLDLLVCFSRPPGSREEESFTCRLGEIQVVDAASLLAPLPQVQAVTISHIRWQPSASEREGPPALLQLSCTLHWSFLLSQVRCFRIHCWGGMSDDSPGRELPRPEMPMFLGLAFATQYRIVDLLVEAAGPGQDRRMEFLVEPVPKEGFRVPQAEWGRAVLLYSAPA
UniProt Q92947, sequence (Q92947 whole entry, looked up): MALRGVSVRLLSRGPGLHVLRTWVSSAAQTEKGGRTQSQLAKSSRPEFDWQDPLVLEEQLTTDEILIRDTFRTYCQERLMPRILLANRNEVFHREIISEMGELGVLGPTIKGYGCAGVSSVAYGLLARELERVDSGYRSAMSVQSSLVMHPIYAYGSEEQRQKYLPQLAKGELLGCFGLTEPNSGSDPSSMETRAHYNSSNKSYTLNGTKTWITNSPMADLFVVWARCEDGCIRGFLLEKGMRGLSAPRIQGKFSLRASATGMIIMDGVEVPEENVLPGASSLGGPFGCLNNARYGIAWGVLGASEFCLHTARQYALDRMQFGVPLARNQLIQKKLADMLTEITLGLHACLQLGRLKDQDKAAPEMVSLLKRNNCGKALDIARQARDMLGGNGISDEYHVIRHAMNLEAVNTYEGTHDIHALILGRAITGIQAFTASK
UniProt P09104, sequence (P09104 whole entry, looked up): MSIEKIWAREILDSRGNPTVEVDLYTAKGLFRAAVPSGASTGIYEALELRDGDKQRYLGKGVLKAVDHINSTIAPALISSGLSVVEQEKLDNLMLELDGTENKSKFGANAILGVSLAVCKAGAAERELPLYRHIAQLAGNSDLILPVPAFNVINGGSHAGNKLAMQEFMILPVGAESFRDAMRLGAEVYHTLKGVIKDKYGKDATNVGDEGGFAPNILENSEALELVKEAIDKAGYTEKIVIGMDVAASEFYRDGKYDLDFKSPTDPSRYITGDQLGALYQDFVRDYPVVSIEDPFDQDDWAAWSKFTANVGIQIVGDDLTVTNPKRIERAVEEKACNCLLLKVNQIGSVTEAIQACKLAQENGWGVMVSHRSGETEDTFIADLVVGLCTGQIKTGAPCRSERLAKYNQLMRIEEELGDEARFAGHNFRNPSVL
UniProt Q8N5C7, sequence (Q8N5C7 whole entry, looked up): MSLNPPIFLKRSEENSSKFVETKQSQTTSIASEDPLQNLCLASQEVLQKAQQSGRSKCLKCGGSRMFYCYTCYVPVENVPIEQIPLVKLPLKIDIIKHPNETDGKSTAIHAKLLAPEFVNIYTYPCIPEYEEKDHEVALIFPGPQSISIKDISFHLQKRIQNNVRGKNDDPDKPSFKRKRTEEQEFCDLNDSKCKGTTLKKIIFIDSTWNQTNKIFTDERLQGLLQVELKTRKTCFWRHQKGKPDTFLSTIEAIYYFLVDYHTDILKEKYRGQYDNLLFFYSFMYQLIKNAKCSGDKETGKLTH
UniProt O00471, sequence (O00471 whole entry, looked up): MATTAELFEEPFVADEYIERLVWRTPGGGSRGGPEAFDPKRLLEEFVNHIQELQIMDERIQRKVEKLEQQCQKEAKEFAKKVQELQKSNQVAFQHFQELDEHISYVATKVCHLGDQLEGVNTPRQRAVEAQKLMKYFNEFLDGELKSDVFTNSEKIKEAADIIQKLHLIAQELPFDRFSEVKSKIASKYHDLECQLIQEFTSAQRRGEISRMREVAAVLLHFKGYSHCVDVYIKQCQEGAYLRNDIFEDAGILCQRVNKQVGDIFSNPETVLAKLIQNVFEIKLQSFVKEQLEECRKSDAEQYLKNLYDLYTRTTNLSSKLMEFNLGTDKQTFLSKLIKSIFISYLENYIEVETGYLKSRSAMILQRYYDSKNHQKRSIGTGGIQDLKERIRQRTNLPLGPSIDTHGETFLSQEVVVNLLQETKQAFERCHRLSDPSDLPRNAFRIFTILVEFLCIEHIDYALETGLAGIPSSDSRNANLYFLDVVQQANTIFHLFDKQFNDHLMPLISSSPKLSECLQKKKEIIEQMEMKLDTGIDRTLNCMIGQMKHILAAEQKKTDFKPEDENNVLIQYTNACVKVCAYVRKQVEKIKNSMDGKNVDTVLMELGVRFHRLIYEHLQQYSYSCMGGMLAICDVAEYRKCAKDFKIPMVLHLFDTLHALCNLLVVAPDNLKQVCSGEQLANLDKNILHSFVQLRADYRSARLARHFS
UniProt Q8WWZ3, sequence (Q8WWZ3 whole entry, looked up): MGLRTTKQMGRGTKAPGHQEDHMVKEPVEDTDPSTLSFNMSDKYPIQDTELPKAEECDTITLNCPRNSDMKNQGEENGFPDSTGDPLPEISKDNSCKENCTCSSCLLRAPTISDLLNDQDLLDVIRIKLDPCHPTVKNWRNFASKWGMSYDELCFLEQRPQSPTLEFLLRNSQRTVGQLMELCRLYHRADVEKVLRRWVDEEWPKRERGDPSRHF

Target | log2 fold change (ibrutinib) | log2 fold change [1] | log2 fold change (ralimetinib) | log2 fold change [2] | log2 fold change [3] | log2 fold change [4] | log2 fold change [5] | log2 fold change [6] | log2 fold change [7] | log2 fold change [8] | log2 fold change (vemurafenib) | log2 fold change [9] | log2 fold change (barasertib) | log2 fold change [10] | log2 fold change (volasertib) | log2 fold change [11] | log2 fold change [12] | log2 fold change [13] | log2 fold change (saracatinib) | log2 fold change (sotrastaurin)
EXOC5 (UniProt O00471) | -0.015 | 0.012 | 0.04 | -0.003 | -0.016 | 0.008 | 0.003 | -0.024 | 0.041 | -0.013 | 0.033 | 0.03 | 0.044 | -0.036 | -0.081 | 0.02 | 0.068 | -0.115 | 0.044 | 0.022
EDARADD (UniProt Q8WWZ3) | 0.22 | -0.019 | -0.003 | -0.071 | -0.008 | -0.007 | 0.062 | 0.041 | 0.017 | -0.035 | -0.066 | 0.02 | 0.255 (active) | -0.023 | -0.006 | -0.011 | -0.14 | 0.057 | 0.04 | -0.074
ENO2 (UniProt P09104) | -0.008 | -0.014 | 0.031 | -0.051 | -0.007 | -0.013 | -0.029 | 0.035 | 0.032 | 0.011 | 0.05 | 0.008 | -0.132 | 0.044 | 0.046 | -0.069 | -0.231 | 0.319 (active) | 0.06 | 0.034
GCDH (UniProt Q92947) | -0.046 | 0.028 | -0.04 | 0.014 | -0.051 | 0.069 | -0.019 | 0.086 | -0.017 | -0.03 | 0.031 | 0.025 | -0.054 | 0.002 | 0.022 | -0.003 | -0.07 | -0.077 | -0.041 | -0.041
ENGASE (UniProt Q8NFI3) | 0.019 | 0.019 | -0.02 | 0.012 | -0.02 | -0.002 | 0.012 | -0.046 | 0.067 | 0 | 0.034 | 0.05 | 0.003 | 0 | -0.035 | -0.031 | 0.028 | 0.052 | -0.019 | -0.008
DTWD1 (UniProt Q8N5C7) | 0.013 | 0.032 | 0.005 | 0.005 | 0.034 | 0.058 | -0.019 | 0 | -0.02 | -0.027 | 0.028 | 0.018 | -0.005 | 0.024 | -0.036 | 0.016 | -0.026 | -0.032 | -0.033 | 0.019
ERCC4 (UniProt Q92889) | -0.02 | 0.027 | -0.028 | 0.006 | 0.059 | -0.021 | -0.029 | 0.013 | 0.025 | -0.054 | 0.071 | 0.01 | 0.163 | 0.144 | -0.006 | 0.004 | -0.078 | 0.114 | 0.016 | 0.047
EED, A0A5F9ZI63 | -0.026 | -0.018 | 0.008 | -0.039 | -0.004 | 0.036 | -0.003 | -0.016 | 0.042 | -0.008 | -0.019 | 0.034 | -0.029 | 0.005 | 0.015 | -0.012 | -0.047 | 0.049 | 0.026 | 0.031
